Experimental findings from the supplement of paper PMC12494721 are described below.

Where a name gives a salt, the structure may show the parent alone.

The subject of the assay is Klebsiella aerogenes DSM 30053. The assay is described as follows: growth (OD595) fold change vs plate DMSO controls (fold change (ratio)); higher = more growth. The settings on record: incubation time: 27 h, anaerobic, 37 °C. The gist of the method: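 The reported measure is growth: the fold change against the median of DMSO controls on the plate. Absorbance at 595 nm from anaerobic 96-well mGAM cultures grown for 27 h at 37 °C was blank-subtracted, corrected for background with 20 µM compound solutions in water, and converted to OD with a calibration factor of 5. Fold changes above 1.5 appear as NA, and values are the mean of 2 biological replicates.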
For the compound `CC(=O)OCC(=O)[C@@]1(O)[C@H](C)C[C@H]2[C@@H]3CCC4=CC(=O)C=C[C@]4(C)[C@@]3(F)[C@@H](O)C[C@@]21C` [Dexamethasone acetate] (20 µM), the growth worked out at 0.986. Turning to `CN(C)CCC(c1ccc(Br)cc1)c1ccccn1` (stereo not drawn) [Brompheniramine maleate] (20 µM), the growth was 1.07. Turning to `C#C[C@]1(O)CC[C@H]2[C@@H]3CCC4=C(CCC(=O)C4)[C@H]3CC[C@@]21C` [Norethynodrel] (20 µM), the growth was determined as 1. As for `CN1CCN(CCCN2c3ccccc3Sc3ccc(S(=O)(=O)N(C)C)cc32)CC1` [Thioproperazine dimesylate] (20 µM), the growth stood at 1.12. Consider `CCN1/C(=C/C=C/C=C/c2sc3ccccc3[n+]2CC)Sc2ccccc21` [Dithiazanine iodide] (20 µM), for which the growth was 0.837. In the case of `O=C(O)/C=C/c1ccc(Cn2ccnc2)cc1` [Ozagrel hydrochloride] (20 µM), the growth was determined as 0.994. Consider `C=CCOc1ccc(CC(=O)O)cc1Cl` [Alclofenac] (20 µM), for which the growth amounted to 0.98. As for `CCCCc1nc(Cl)c(CO)n1Cc1ccc(-c2ccccc2-c2nnn[nH]2)cc1` [Losartan] (20 µM), the figure is 1.01.
